# Hits are enriched below; roughly 2.6% of the tested compounds scored in any of these assays.
# A-T KAP1 phos = potential ataxia-telangiectasia treatments restoring KAP-1 phosphorylation | Potency, µM (titrated, usually from 57.5 µM), most hits filed as activators | actives 0.19% (n = 320,000) | F2112 A-T fibroblasts, KAP-1 phosphorylation AlphaLISA; neocarzinostatin DNA damage 30 min before lysis | AID 485349; note: nearly all actives have a fitted effect of over 45% in size
#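 hTERT-immortalized A-T patient fibroblasts (F2112), 500 cells/well in OPTI-MEM, 1% FBS, got compounds for 60 min, then NCS for 30 min at 37C. Lysates were then assayed for phospho-KAP-1 by AlphaLISA (anti-pKAP1 donor, anti-KAP1 acceptor beads), 6 hr at 25C.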
# Nrf2 activator = activates Nrf2 signaling. AREc32 ARE-luciferase reporter (MCF7-derived line), luminescence, 24 h. Potency, µM (series often up to 46.1 µM), most hits filed as activators. actives 0.31% (n = 410,000). AID 624171; note: nearly all actives have a fitted effect of over 65% in size
#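 AREc32 cells carrying an ARE-driven firefly luciferase reporter were seeded at 1000 cells/well in OPTI-MEM with 5% FBS, then exposed to compound for 24 hr at 37 deg C. Luminescence was read with Steady-Glo after 30 min at RT.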
# TCR act = activators of T cell receptors. primary human leukocytes, anti-CD3, IL-2 HTRF, 48 h. Potency, µM (highest dose often 9.22 µM), hits mostly activators. 330,000 tested, under 10 active
#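 Using a-CD3 beads without co-stimulation, primary human leukocytes were exposed to compounds for 48 hr. An HTRF IL-2 kit measured the cytokine, with europium-to-d2 energy transfer producing emission at 665nm upon 320nm excitation.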
# A549 tox = A549 cytotoxicity, counter-screen for Nrf2 inhibitors. A549 ARE-Fluc cells, CellTiter-Fluor viability, 18-24 h. Potency, µM (top dose mostly 46 µM), hits mostly inhibitors. actives 0.16% (n = 390,000)
#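 A549 ARE-Fluc cells in 5% FBS OPTI-MEM, 5000 cells/well, rested 2 h then exposed to compounds in concentration-response for 18-24 h at 37 °C. Viability by CellTiter-Fluor fluorescence (Ex 405/Em 525) after 30 min; luciferase luminescence (BugLite, 15 min, RT) read afterwards.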
# Nrf2 inh = inhibitors of Nrf2 signaling; actives 2.1% (n = 360,000); A549 ARE-Fluc reporter, luciferase luminescence, 18-24 h; Potency, µM (series often up to 46 µM), most hits filed as inhibitors; note: nearly all actives have a fitted effect of over 60% in size
#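 In this cell-based qHTS, ARE-driven firefly luciferase in A549 cells reports Nrf2 activity; the luminescent signal after BugLite lysis is the measured value, with a prior CellTiter-Fluor read for cell health.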
# CCT chaperon mod = changes cytosolic chaperonin activity; purified chaperonin ATPase assay, HTRF ADP detection, 30 min; activity change, % (no concentration beside the values), hits read low; actives 0.3% (n = 360,000); AID 651819; in the data active = activity change below about -30%
#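 Enzyme 40 or 20 nM (batch-dependent) in Tris pH 7.4/KCl/MgCl2/DTT; cpd 76 uM single point; ATP 10 uM; 30 min 37 °C; Transcreener ADP HTRF detection, 30 min RT; ratio 665/615.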
# Hits are given with their value; 0 = inactive; ? = inconclusive; - = no result shown; [ ] = another dose, or the depositor's remark. Unless noted, calls come from the whole dose curve; as a rule, active = well fitted curve in the direction sought with a large enough effect; inconclusive = small, poorly fitted or top-dose-only effect, or another doubt; inactive = no such curve, though single readings can be large; an effect the other way counts as inactive or inconclusive.
SMILES,A-T KAP1 phos,Nrf2 activator,TCR act,A549 tox,Nrf2 inh,CCT chaperon mod
O=C(Nc1ccccc1)C(Cl)C(=O)c1ccccc1 (stereo not given),?,14µM,0,0,0,0
O=C(NC1CCCCCC1)C(=S)N1CCOCC1,0,0,0,0,0,0
COc1ccc(C)cc1-n1nnnc1SCc1cc(=O)n2cc(C)ccc2n1,?,0,0,0,13µM,0
COc1cccc(CNC(=O)c2ccc3c(c2)sc2nc(-c4ccccc4)cn23)c1OC,-,0,-,0,0,-
Cc1ccc(NS(=O)(=O)c2ccc3c(c2)CCC(C)(C)O3)cc1C,-,-,-,0,23µM,-
Fc1ccc(Nc2nc(N/N=C/c3ccco3)nc(N3CCCCC3)n2)cc1,0,0,0,0,18µM,0
Cc1ccc(NC(=O)CN2CCc3cc4c(cc3C2C)OCCCO4)cc1 (stereo not given),0,0,0,0,0,0
Cn1cc(C(=O)C(=O)NCCc2ccccc2)c2ccccc21,0,0,0,0,0,-51
CCOc1ccc(NC(=O)c2cn3c4c(ccc(Cl)c4c2=O)OC(C)C3)cc1 (stereo not given),-,0,-,0,0,-
COc1ccc(/C=C2\CCCC3C2=NN(C(=O)COC(=O)CNC(=O)c2ccccc2)C3c2ccc(OC)cc2)cc1 (stereo not given),0,0,0,-,13µM,0
O=C(CCS(=O)(=O)c1ccc2c(c1)NC(=O)CO2)NCCc1ccccc1,0,0,0,0,0,0
O=[N+]([O-])c1ccc(/C=N/Nc2nc(-c3ccccc3)c3cc(Br)ccc3n2)o1,0,0,0,0,0,0
Cc1c(Cl)cccc1NC(=O)CNS(=O)(=O)c1cccs1,-,0,-,0,-,-
O=S(=O)(c1ccc2c(c1)OCCO2)N1CCC(c2nc3ccccc3[nH]2)CC1,0,0,0,0,-,0
CC12CCC=CC1C(c1cccc(Br)c1)N(Cc1ccccc1)C2=O (stereo not given),-,-,-,0,?,-
COc1ccc(OC2=NS(=O)(=O)c3ccccc32)cc1,-,-,-,0,0,-
N/C(=N\OC(=O)c1cccc(Br)c1)c1ccccc1,0,7.08µM,0,0,-,0
CC(C)C(=O)Nc1ccc(C(=O)N/N=C/c2cc(Br)cc(Br)c2O)cc1,0,0,0,?,?,0
COc1cc(Nc2nc3c(S(=O)(=O)c4ccc(C)c(C)c4)nnn3c3ccsc23)cc(OC)c1,-,0,-,0,0,-
CCCN(CCC)c1ccc(/C=C/c2ccc3cc(OCC)ccc3n2)cc1,28µM,0,0,?,0,0
CCOc1ccc(NC(=O)CN2C(=O)NC(C)(c3ccc(OC(F)F)cc3)C2=O)cc1 (stereo not given),0,?,0,0,0,0
Cc1ccc2oc(=O)c(/C=C(\O)CC(C)C)nc2c1,0,?,0,0,0,0
CCOCCCNC(=O)c1ccc(-n2c(-c3ccccc3)cc3c2CCCCC3)cc1,-,?,-,0,18.4µM,-
COC(=O)c1c(C)oc2ccc(N(C(=O)c3ccncc3)S(=O)(=O)c3ccc(C)cc3C)cc12,0,0,0,?,6.5µM,0
COc1ccc(C(=O)OCC(=O)c2cc(OC)ccc2OC)c(OC)c1,0,0,0,0,-,0
SMILES,A-T KAP1 phos,Nrf2 activator,TCR act,A549 tox,Nrf2 inh,CCT chaperon mod
COc1ccc(Cn2c(=O)[nH]c3cc(C(=O)N4CCN(c5ccccc5OC)CC4)ccc3c2=O)cc1,0,0,0,0,21µM,0
Cn1c(=O)n(CC(=O)NCC2CCCO2)c(=O)c2c3c(sc21)CCCC3 (stereo not given),0,0,0,0,0,0
CN(C)CCNC(=O)c1ccc(-n2c(-c3ccccc3)cc3c2CCCC3)cc1,-,11.2µM,-,0,23.1µM,-
Cn1c(=O)c2[nH]c(Cc3cccc(O)c3)nc2n(C)c1=O,-,0,0,0,0,0
O=C1c2cccc(OCc3ccc(F)cc3)c2CCN1Cc1ccc(F)cc1,0,0,0,0,16.4µM,0
CCn1nc(C)cc1C(=O)NC1CCCc2c1cnn2-c1ccc(C)c(C)c1 (stereo not given),0,0,0,0,12µM,0
Cc1cc(OCC(=O)Nc2ccncc2)cc(C)c1Cl,0,0,-,0,13µM,0
CS(=O)(=O)c1nc(-c2ccc(Br)cc2)cc(-c2ccccc2)c1C#N,0,0,-,?,?,0
O=C1c2ccccc2C(=O)c2[nH]cnc21,0,0,0,0,0,0
COC(=O)[C@@H]1C[C@H]1[C@@H](NS(=O)(=O)c1ccccc1)c1ccccc1,0,0,0,0,0,0
COC(=O)CSCc1nc2ccccc2[nH]c1=O,0,0,0,0,?,-32.5
O=C(CNC(=O)c1cccc2ccccc12)OC(C(=O)Nc1cc(C(F)(F)F)ccc1Cl)c1ccccc1 (stereo not given),-,-,-,0,0,-
COC(=O)c1[nH]c2cc(OC)ccc2c1NC(=O)CCN1CCN(c2ccccc2)CC1,0,0,0,0,0,0
COC(=O)c1[nH]c2ccccc2c1NC(=O)CN1CCN(c2cccc(OC)c2)C(C)C1 (stereo not given),0,0,0,0,26µM,0
O=C(C1CCCN(Cc2ccc3c(c2)OCO3)C1)N1CCCC1 (stereo not given),0,0,0,0,-,-34
CSc1nnc(-c2ccco2)c(-c2ccco2)n1,0,7.9µM,0,0,0,0
CCOC(=O)c1ccc(S(=O)(=O)N2CCN(c3nc(-c4cccs4)nc4ccccc34)CC2)cc1,-,-,-,0,0,-
Cc1ccc2ncnc(Nc3ccc(C)c(C)c3)c2c1,-,0,0,0,15µM,0
CCC(C)Nc1nc(N)c([N+](=O)[O-])c(Nc2ccccc2OC)n1 (stereo not given),0,0,0,?,15µM,0
Cc1cccc2c1-c1sc(C(=O)N3CCN(c4ccc(F)cc4)CC3)cc1CO2,-,0,-,0,0,-
COC(=O)c1ccc(CNC(=O)c2coc3ccccc3c2=O)cc1,0,0,0,0,0,0
COc1ccc(OCCCn2ccnc2)cc1,3.2µM,0,0,0,0,0
